According to PubChem BioAssay (EPA / NIEHS):
Inconclusive results are not listed. Active and inactive are the calls of the source. Rule for the calls, unless noted: active = hit-call score of the fitted dose curve at least 0.9, where 1 is the maximum; inactive = score below 0.9.

Tests used:
[1] = CCTE_Shafer_MEA_dev_firing_rate_mean: CCTE's Neural Network Formation Assay for Mean Firing Rate, Shafer Lab (AID 2284031)
How it was run: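 Extracellular spike frequency, AUC over DIV 5–12 recordings, in rat cortical neuron MEA cultures dosed from plating; loss direction vs DMSO.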

[2] = CCTE_Shafer_MEA_dev_per_burst_spike_percent: CCTE's Neural Network Formation Assay for Percent of Spikes in a Burst, Shafer Lab (AID 2284032)
How it was run: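 Value is trapezoidal AUC over recordings on days 5, 7, 9 and 12 of the well-mean fraction of spikes falling in single-electrode bursts; rat cortical cultures exposed continuously from plating, treatment renewed DIV 5 and 9, fitted downward against DMSO.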

[3] = CCTE_Shafer_MEA_dev_burst_rate: CCTE's Neural Network Formation Assay for Burst Rate, Shafer Lab (AID 2284042)
How it was run: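 Primary rat cortical neurons on PEI-coated 48-well MEA plates (laminin added with cells at plating) (16 electrodes/well), exposed from plating to day 12, dosing renewed at DIV 5 and 9. Burst rate averaged over active electrodes, recorded DIV 5, 7, 9, 12, summarized as AUC; loss versus DMSO.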

[4] = CCTE_Shafer_MEA_dev_per_burst_interspike_interval: CCTE's Neural Network Formation Assay for Burst Interspike Interval, Shafer Lab (AID 2284044)
How it was run: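 Rat cortical primary cultures, 16 electrodes/well; compound from plating, renewed with full media change DIV 5 and 9. Spikes via adaptive detector; per-burst ISI well-mean over active bursting electrodes; AUC of DIV 5/7/9/12 recordings; loss-direction fit vs DMSO.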

[5] = CCTE_Shafer_MEA_dev_interburst_interval_mean: CCTE's Neural Network Formation Assay for Mean Interburst Interval, Shafer Lab (AID 2284046);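 note: well-mean interburst interval of bursting electrodes as AUC over four recording days; curve fitted for decrease in interburst interval relative to DMSO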
How it was run: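 Recordings on days 5, 7, 9 and 12 give well-mean interburst interval across actively bursting electrodes, summarized as area under the curve. Cultures: rat cortical neurons, continuous exposure from day 0, compound renewed at feeds; decrease analyzed versus DMSO.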

[6] = CCTE_Shafer_MEA_dev_network_spike_number: CCTE's Neural Network Formation Assay for Number of Network Spikes, Shafer Lab (AID 2284048);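 note: synchronized bursts across electrodes counted on days 5 7 9 12 and integrated as AUC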
How it was run: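 Rat cortical primary cultures on 48-well MEA (16 electrodes/well); continuous exposure DIV 0–12, full medium and treatment exchange DIV 5, 9. Readout: network spike count, AxIS adaptive detection, recordings DIV 5/7/9/12 collapsed to AUC; loss-of-signal fit, DMSO baseline.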

[7] = CCTE_Shafer_MEA_dev_network_spike_peak: CCTE's Neural Network Formation Assay for Mean Number of Electrodes in Network Spike, Shafer Lab (AID 2284049)
How it was run: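 Network-spike peak electrode count from recordings on days 5, 7, 9 and 12 was combined as trapezoidal area under the curve. Rat cortical cultures were treated continuously from plating, with compound renewed at each feed (DIV 5, 9); fits versus DMSO.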

[8] = CCTE_Shafer_MEA_dev_spike_duration_mean: CCTE's Neural Network Formation Assay for Mean Spike Duration, Shafer Lab (AID 2284051);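 note: mean network spike duration pooled as area under curve over DIV 5 to 12 recordings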
How it was run: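 Primary rat cortical neurons on 16-electrode MEA wells (PEI-coated, laminin in plating drop), exposed from plating through DIV 12 with compound renewed at DIV 5 and 9. Mean network-spike duration recorded DIV 5, 7, 9, 12; trapezoidal AUC across days, DMSO baseline.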

[9] = CCTE_Shafer_MEA_dev_network_spike_duration_std: CCTE's Neural Network Formation Assay for Standard Deviation of Network Spike Duration, Shafer Lab (AID 2284052);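 note: area under curve of spike duration SD across recording days 5 to 12; hits are decreases in network spike duration SD versus DMSO vehicle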
How it was run: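 Primary rat cortical neurons on PEI-coated 16-electrode MEA wells, exposed from plating day 0 through day 12 with compound renewed at DIV 5 and 9. Network spike duration SD recorded on days 5, 7, 9, 12, collapsed as trapezoidal AUC; loss-of-signal fit versus DMSO.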

[10] = CCTE_Shafer_MEA_dev_per_network_spike_spike_number_mean: CCTE's Neural Network Formation Assay for Mean Number of Spikes in a Network Spike, Shafer Lab (AID 2284053)
How it was run: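 Primary rat cortical neurons on 48-well, 16-electrode MEA plates were exposed from plating to DIV 12, with dosing renewed on DIV 5 and 9. Spikes per network spike (0.05 s peak window) were recorded on DIV 5, 7, 9 and 12 and collapsed as trapezoidal AUC versus DMSO.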

[11] = CCTE_Shafer_MEA_dev_LDH: CCTE's Lactate Dehydrogenase Assay for Cytotoxicity in the Neural Network Formation Assay, Shafer Lab (AID 2284068; active = hit-call score of the fitted dose curve at least 0.9, where 1 is the maximum;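 note: exposure for twelve days from plating with re-dosing on DIV 5 and 9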)
How it was run: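 Primary rat cortical neurons were plated on PEI/laminin MEA plates and exposed from day 0 for twelve days, with compound renewed at DIV 5 and 9. Cytotoxicity was determined by spectrophotometric LDH assay relative to DMSO.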

[12] = CCTE_Shafer_MEA_dev_mutual_information_norm: CCTE's Neural Network Formation Assay for Mutual Information Normalization, Shafer Lab (AID 2284091)
How it was run: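 Neurons from rat cortex were seeded at 1.5 x 10^5 cells/well onto PEI-coated MEAs in a laminin drop, then exposed to compound from day 0 for twelve days. Network recordings on four days gave mutual information, summarised by AUC relative to DMSO.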

[13] = CCTE_Shafer_MEA_dev_correlation_coefficient_mean: CCTE's Neural Network Formation Assay for Mean Correlation Coefficient, Shafer Lab (AID 2284093)
How it was run: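 Spontaneous activity recorded on days 5, 7, 9 and 12 post-plating; pairwise spike correlations are averaged across active electrodes and collapsed to an area-under-curve. Rat cortical cultures are dosed from plating through 12 days, with compound renewed at media changes.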

[14] = CCTE_Mundy_HCI_Cortical_Synap_Neur_Matur_NeuriteSpotCountPerNeuriteLength: CCTE's Synaptogenesis and Neurite Maturation Assay in rat cortical cells for Neurite Spot Count per Neurite Length, Mundy Lab (AID 2284210)
How it was run: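 Read-out: synaptophysin puncta counted along MAP2-stained neurites, normalised to neurite length, by automated high-content imaging. Rat cortical cells; AraC DIV 5; chemical dosing DIV 7; termination DIV 12. DMSO baseline.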

[15] = CCTE_Mundy_HCI_Cortical_Synap_Neur_Matur_BPCount: CCTE's Synaptogenesis and Neurite Maturation Assay in rat cortical cells for Branch Point Count, Mundy Lab (AID 2284211)
How it was run: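 In this multiplexed morphology assay, cortical cells from rat receive chemicals at DIV 7 and are fixed at DIV 12, then immunostained and imaged; branch points are counted, with DMSO as baseline.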

[16] = CCTE_Mundy_HCI_Cortical_NOG_NeuriteCount: CCTE's Neurite Outgrowth Assay in rat cortical cells for Neurite Count, Mundy Lab (AID 2284212);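 note: cells fixed about two days after chemical exposure began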
How it was run: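 Rat cortical primary cells; compound added 2 h post-plating, 1/10 dilution of working solution. Anti-betaIII-tubulin/AF488 ICC; ArrayScan neurite count vs DMSO.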

[17] = CCTE_Mundy_HCI_Cortical_NOG_NeuriteLength: CCTE's Neurite Outgrowth Assay in rat cortical cells for Neurite Length, Mundy Lab (AID 2284213)
How it was run: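 First, rat primary cortical cells were plated and, 2 h later, given test chemical as a 1/10 dilution. Finally, βIII-tubulin immunostaining enabled automated imaging of neurite length.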

[18] = CCTE_Mundy_HCI_Cortical_Synap_Neur_Matur_NeuriteLength: CCTE's Synaptogenesis and Neurite Maturation Assay in rat cortical cells for Neurite Length, Mundy Lab (AID 2284214)
How it was run: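 DMSO-normalised neurite length, from high-content imaging of anti-MAP2-stained rat cortical cells fixed at DIV 12. Glia were suppressed with AraC (DIV 5) before chemical exposure from DIV 7.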

[19] = CCTE_Mundy_HCI_Cortical_Synap_Neur_Matur_NeuriteSpotCountPerNeuron: CCTE's Synaptogenesis and Neurite Maturation Assay in rat cortical cells for Neurite Spot Count per Neuron Count, Mundy Lab (AID 2284215)
How it was run: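 Rat primary cortical cells received AraC at DIV 5, then chemicals with a media change at DIV 7, and were fixed at DIV 12. Synaptophysin puncta on MAP2-stained neurites per neuron were counted by high-content imaging, fitted relative to DMSO.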

[20] = CCTE_Mundy_HCI_Cortical_Synap_Neur_Matur_SynapseCount: CCTE's Synaptogenesis and Neurite Maturation Assay in rat cortical cells for Synapse Count, Mundy Lab (AID 2284218)
How it was run: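 Endpoint: synapses/neuron by HCI (synaptophysin puncta on MAP2-labelled neurites, Hoechst nuclei). Rat primary cortical cells, AraC DIV 5, dosed DIV 7, fixed DIV 12; DMSO negative control.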

[21] = CCTE_Mundy_HCI_hN2_NOG_NeuriteCount: CCTE's Neurite Outgrowth Assay in human hN2 cells for Neurite Count, Mundy Lab (AID 2284219; active = hit-call score of the fitted dose curve at least 0.9, where 1 is the maximum)
How it was run: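 In this morphology assay, hNP1-derived neurons received test chemical 2 h post-plating and were fixed two days later in warm paraformaldehyde/sucrose containing Hoechst 33342. Neurites, labelled by rabbit anti-βIII-tubulin (1:800) and Alexa Fluor-488 (1:500), were counted automatically.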

[22] = CCTE_Mundy_HCI_hN2_NOG_NeuriteLength: CCTE's Neurite Outgrowth Assay in human hN2 cells for Neurite Length, Mundy Lab (AID 2284220; active = hit-call score of the fitted dose curve at least 0.9, where 1 is the maximum)
How it was run: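 Read-out is neurite length from high-content imaging of βIII-tubulin/Alexa Fluor-488-labelled neurons, referenced to DMSO controls.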

[23] = CCTE_Mundy_HCI_Cortical_Synap_Neur_Matur_NeuriteCount: CCTE's Synaptogenesis and Neurite Maturation Assay in rat cortical cells for Neurite Count, Mundy Lab (AID 2284222);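 note: exposure from day 7 to day 12 in vitro with readout at day 12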
How it was run: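 Rat primary cortical cells; AraC added at DIV 5, chemicals dosed with media change at DIV 7 through DIV 12. MAP2/synaptophysin/Hoechst immunostaining, high-content imaging of neurite number; fitted relative to DMSO.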

[24] = CCTE_Mundy_HCI_Cortical_Synap_Neur_Matur_CellBodySpotCount: CCTE's Synaptogenesis and Neurite Maturation Assay in rat cortical cells for Cell Body Spot Count, Mundy Lab (AID 2284223)
How it was run: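 Rat primary cortical cultures received AraC at DIV 5 to arrest glia, were dosed with chemical at DIV 7 with media change, and were fixed at DIV 12 (288.33 h). Synaptophysin puncta on MAP2-positive cell bodies per neuron were counted by high-content imaging versus DMSO.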

[25] = CCTE_Mundy_HCI_Cortical_NOG_NeuronCount: CCTE's Neurite Outgrowth Assay in rat cortical cells for Neuron Count, Mundy Lab (AID 2284236; active = hit-call score of the fitted dose curve at least 0.9, where 1 is the maximum;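 note: neurons counted by imaging betaIII-tubulin and Hoechst stained cortical cells; cells exposed to compound for about 48 hours before fixation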)
How it was run: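 Read-out: neuron number by high-content imaging of betaIII-tubulin (Alexa Fluor-488) and Hoechst-labelled rat primary cortical cells.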

[26] = CCTE_Mundy_HCI_Cortical_NOG_BPCount: CCTE's Neurite Outgrowth Assay in rat cortical cells for Branch Point Count, Mundy Lab (AID 2284237)
How it was run: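 Measured 50.33 h after dosing, this morphology endpoint uses rat primary cortical cultures labelled for betaIII-tubulin. Branch points are quantified by high-content imaging, with DMSO as negative control and baseline.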

[27] = CCTE_Mundy_HCI_hNP1_Casp3_7: CCTE's Caspase-Glo 3/7 Assay in human neuroprogenitor cells for Apoptosis, Mundy Lab (AID 2284240)
How it was run: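 Luminescent caspase-3/7 readout, 26.5 h post-dose, in human neural progenitor cells from WA09 embryonic stem cells. Cells grew 40–44 h at 37 °C, 5% CO2 before chemical addition. Activity analysed as signal increase over DMSO baseline.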

[28] = CCTE_Mundy_HCI_hNP1_CellTiter: CCTE's Cell Titer-Glo 2 Assay in human neuroprogenitor cells for Viability, Mundy Lab (AID 2284241; active = hit-call score of the fitted dose curve at least 0.9, where 1 is the maximum)
How it was run: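 Viability read as luminescent ATP content (CellTiter-Glo, 30 min room temperature) twenty-four hours after dosing, relative to DMSO. Cells: WA09-derived hNP1 neuroprogenitors on poly-L-ornithine/laminin, plated 40 to 44 hours before chemical.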

Measured: outcome

C=CCN1CC[C@]23c4c5ccc(O)c4O[C@H]2C(=O)CC[C@@]3(O)[C@H]1C5
inactive: [1] | [2] | [3] | [4] | [5] | [6] | [7] | [8] | [9] | [10] | [11] | [12] | [13] | [14] | [15] | [16] | [17] | [18] | [19] | [20] | [21] | [22] | [23] | [24] | [25] | [26] | [27] | [28]
